Assay results: PubChem BioAssay (EPA / NIEHS)
Activity calls are given as the source filed them. The calls were made as follows: active = hit-call score of the fitted dose curve at least 0.9, where 1 is the maximum; inactive = score below 0.9.

Experiments:
Conditions in all cases: mRNA level, 48 h; actives raise or lower the signal
[1] = read-out: CYP2C9 (gene 1559); assay: LTEA_HepaRG_CYP2C9: Life Technologies and Expression Analysis (LTEA) Assay for CYP2C9 using HepaRG (AID 2283484)
In short: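 CYP2C9 transcript level, quantified by TaqMan qRT-PCR against three housekeeping genes, was fitted bidirectionally relative to 0.5% DMSO. HepaRG cultures were treated 48 h, in duplicate, at eight half-log concentrations topping at 100 uM.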

[2] = read-out: CYP2E1 (gene 1571); assay: LTEA_HepaRG_CYP2E1: Life Technologies and Expression Analysis (LTEA) Assay for CYP2E1 using HepaRG (AID 2283485)
Description: (§1) LTEA_HepaRG is a cell based, multiplexed-readout assay that uses HepaRG, a human liver cell line, with measurements taken at 48 hours after chemical dosing on a 96-well plate.LTEA_HepaRG_CYP2E1 is one of 102 assay component(s) measured in the LTEA HepaRG cell culture assay. It is a marker of NR mediated metabolism.Data from the assay component LTEA_HepaRG_CYP2E1 was analyzed into 1 endpoint. This assay endpoint, LTEA_HepaRG_CYP2E1, was analyzed with bidirectional fitting relative to DMSO as the negative control and baseline of activity. Using a type of inducible reporter, measures of mRNA induction for gain or loss-of-signal activity can be used to understand regulation of transcription factor activity. To generalize the intended target to other relatable targets, this assay endpoint is annotated to the cyp intended target family, where the subfamily is xenobiotic metabolism.
(§2) A total of 1060 chemcials from the ToxCast library were tested in eight-point concentration-response experiments. Cell culture and cytotoxicity assays were conducted at Thermo Fisher Scientific's Custom Services facility (Madison, WI). A single lot of human HepaRG cells (Thermo Fisher Scientific, Frederick, MD) was used for the cell culture experiments. 96-well format collagen type I coated plates of human HepaRG cells were prepared using established methods. Briefly, cryopreserved HepaRG cells were thawed, plated at a density of approximately 100,000 cells/well in HepaRG Thaw, Plate, and General Purpose media (HPRG770, Thermo Fisher Scientific), and incubated for 48 hours. […] Fluidigm's 96.96 Dynamic ArrayTM (Fluidigm, Amsterdam, the Netherlands) technology was used for gene expression analyses by quantitative reverse transcription polymerase chain reaction (qRT-PCR, performed by Quintiles/Expression Analysis, Durham, NC)89. […]

[3] = read-out: CYP4A11 (gene 1579); assay: LTEA_HepaRG_CYP4A11: Life Technologies and Expression Analysis (LTEA) Assay for CYP4A11 using HepaRG (AID 2283486)
Description: as §1, with “plate.LTEA_HepaRG_CYP4A11” for “plate.LTEA_HepaRG_CYP2E1”, “LTEA_HepaRG_CYP4A11” for “LTEA_HepaRG_CYP2E1”, “LTEA_HepaRG_CYP4A11,” for “LTEA_HepaRG_CYP2E1,”
as §2

[4] = read-out: Cytochrome P450 3A4 (Homo sapiens) (UniProt P08684); assay: LTEA_HepaRG_CYP3A4: Life Technologies and Expression Analysis (LTEA) Assay for CYP3A4 using HepaRG (AID 2283487)
In short: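 Differentiated HepaRG cells, plated 48 h, then dosed 48 h in serum-free induction medium with 0.5% DMSO, 8 half-log concentrations up to 100 uM, duplicate. CYP3A4 mRNA by qRT-PCR, normalized to ACTB/GAPDH/POLR2A; bidirectional fit versus DMSO.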

[5] = read-out: DNA damage-inducible transcript 3 (DDIT3), DDIT3 (gene 1649); assay: LTEA_HepaRG_DDIT3: Life Technologies and Expression Analysis (LTEA) Assay for DNA damage-inducible transcript 3 (DDIT3) using HepaRG (AID 2283488)
In short: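 DDIT3 transcript was quantified by qRT-PCR with ACTB/GAPDH/POLR2A normalization after 48 h chemical treatment of differentiated HepaRG cells in 0.5% DMSO. Dosing was eight-point, half-log, top 100 uM, duplicate wells. Curves fitted bidirectionally versus DMSO.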

[6] = read-out: Pro-epidermal growth factor (Homo sapiens) (UniProt P01133); assay: LTEA_HepaRG_EGF: Life Technologies and Expression Analysis (LTEA) Assay for Epidermal growth factor (EGF) using HepaRG (AID 2283489)
In short: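 HepaRG, 48 h dosing, 100 uM top, half-log x8, 0.5% DMSO. Readout: TaqMan qRT-PCR (Fluidigm array), housekeeping-normalized. Gain or loss of signal fit vs DMSO.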

[7] = read-out: Early growth response protein 1 (EGR1) transcription factor, EGR1 (gene 1958); assay: LTEA_HepaRG_EGR1: Life Technologies and Expression Analysis (LTEA) Assay for Early growth response protein 1 (EGR1) transcription factor using HepaRG (AID 2283490)
In short: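 EGR1 transcript levels quantified by qRT-PCR (Fluidigm arrays) against three housekeeping genes after 48 h chemical exposure of HepaRG cells. Eight-point half-log series topping at 100 uM, 0.5% DMSO vehicle, analyzed for gain or loss.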

[8] = read-out: Ezrin (EZR), EZR (gene 7430); assay: LTEA_HepaRG_EZR: Life Technologies and Expression Analysis (LTEA) Assay for Ezrin (EZR) using HepaRG (AID 2283491)
Description: It is a marker of Cellular remodeling.Data from the assay component LTEA_HepaRG_EZR was analyzed into 1 endpoint. This assay endpoint, LTEA_HepaRG_EZR, was analyzed with bidirectional fitting relative to DMSO as the negative control and baseline of activity. Using a type of inducible reporter, measures of mRNA induction for gain or loss-of-signal activity can be used to understand regulation of transcription factor activity. To generalize the intended target to other relatable targets, this assay endpoint is annotated to the membrane protein intended target family, where the subfamily is Cellular remodeling.
as §2, with “hours. 0.5% DMSO was selected as vehicle control to balance the requisite need of DMSO in HepaRG cultures to maintain differentiation (for example, baseline metabolism, proportions of hepatocytes vs. cholangiocytes), while enabling further hepatic receptor pathway activation (for example, PXR and CAR) in response to chemical exposure. 48 hours after plating, the culture medium was replaced with HepaRG Serum-Free Incudtion Media. Cells were exposed to each test chemical in duplicate and maintained in CO2 incubators for another 48 hours.” for “hours.”

[9] = read-out: Cytochrome P450 3A7 (Homo sapiens) (UniProt P24462); assay: LTEA_HepaRG_CYP3A7: Life Technologies and Expression Analysis (LTEA) Assay for CYP3A7 using HepaRG (AID 2283492)
In short: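 Human HepaRG liver cells, 48 h post-plating, switched to serum-free induction medium and exposed in duplicate for 48 h. Dosing: 100 uM top, half-log dilutions, 8 points, 0.5% DMSO vehicle. Read-out: CYP3A7 mRNA, gain or loss fitted against DMSO baseline.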

[10] = read-out: CYP3A5 (gene 1577); assay: LTEA_HepaRG_CYP3A5: Life Technologies and Expression Analysis (LTEA) Assay for CYP3A5 using HepaRG (AID 2283493)
In short: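 mRNA levels were quantified by qRT-PCR on Fluidigm arrays and normalized to three housekeeping genes. Differentiated HepaRG cells received 48 h exposure (top 100 uM, half-log steps, 0.5% DMSO vehicle, duplicate); bidirectional fitting versus DMSO.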

Cytochrome P450 3A7 (Homo sapiens), sequence (P24462 whole entry, looked up): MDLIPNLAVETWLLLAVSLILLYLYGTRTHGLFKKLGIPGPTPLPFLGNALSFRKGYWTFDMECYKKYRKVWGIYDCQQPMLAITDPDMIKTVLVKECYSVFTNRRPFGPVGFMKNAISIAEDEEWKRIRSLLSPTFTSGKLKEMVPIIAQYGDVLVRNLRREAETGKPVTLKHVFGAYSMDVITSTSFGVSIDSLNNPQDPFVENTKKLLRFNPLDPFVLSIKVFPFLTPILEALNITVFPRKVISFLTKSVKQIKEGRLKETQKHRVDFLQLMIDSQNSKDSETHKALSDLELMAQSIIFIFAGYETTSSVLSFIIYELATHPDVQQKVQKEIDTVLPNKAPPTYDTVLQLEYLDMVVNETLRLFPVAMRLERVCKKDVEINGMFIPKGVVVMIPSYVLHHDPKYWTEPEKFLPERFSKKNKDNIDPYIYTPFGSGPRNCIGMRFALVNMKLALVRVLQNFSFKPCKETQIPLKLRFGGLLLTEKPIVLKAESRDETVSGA
Cytochrome P450 3A4 (Homo sapiens), sequence (P08684 whole entry, looked up): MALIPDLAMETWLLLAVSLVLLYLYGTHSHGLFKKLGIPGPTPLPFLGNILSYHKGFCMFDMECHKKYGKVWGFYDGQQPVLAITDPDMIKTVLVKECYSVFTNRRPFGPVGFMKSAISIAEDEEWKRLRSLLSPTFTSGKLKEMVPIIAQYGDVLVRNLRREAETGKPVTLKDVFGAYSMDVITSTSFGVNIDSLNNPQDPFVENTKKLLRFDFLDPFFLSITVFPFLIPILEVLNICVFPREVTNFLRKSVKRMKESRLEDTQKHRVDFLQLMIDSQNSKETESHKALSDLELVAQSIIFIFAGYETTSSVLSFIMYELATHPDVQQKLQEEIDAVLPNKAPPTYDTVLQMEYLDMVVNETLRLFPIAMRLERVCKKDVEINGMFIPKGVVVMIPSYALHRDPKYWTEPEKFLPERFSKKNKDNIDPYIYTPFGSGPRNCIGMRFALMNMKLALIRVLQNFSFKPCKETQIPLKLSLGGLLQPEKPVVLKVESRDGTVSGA

For `C1CNCCN1`, the outcome [1] was “inactive”, the outcome [2] was “inactive” and the outcome [3] was “inactive”. The outcome [4] was “inactive”, the outcome [5] was “inactive” and the outcome [6] was “inactive”. For the same molecule, the outcome [7] was “inactive”, the outcome [8] was “inactive” and the outcome [9] was “inactive”. For the same molecule, the outcome [10] was “inactive”.

In the case of `Nc1ccc(C(=O)O)cc1`, the outcome [1] is reported as “inactive”, the outcome [2] is reported as “inactive” and the outcome [3] is reported as “inactive”. For the same molecule, the outcome [4] was “inactive”, the outcome [5] was “inactive” and the outcome [6] was “inactive”. For the same molecule, the outcome [7] was “inactive”, the outcome [8] was “inactive” and the outcome [9] was “inactive”. The outcome [10] was “inactive”.

With `Cc1ccc([N+](=O)[O-])cc1N` the outcome [1] was “inactive”, the AC50 [2] was 32.4 µM (active) and the outcome [3] was “inactive”. For the same molecule, the outcome [4] was “inactive”, the outcome [5] was “inactive” and the outcome [6] was “inactive”. For the same molecule, the outcome [7] was “inactive”, the outcome [8] was “inactive” and the outcome [9] was “inactive”. For the same molecule, the outcome [10] was “inactive”.
